Data on 15 compounds can be found in PubChem BioAssay (NCATS).

Several values for one entry are separate records, joined by “and”; a condition that tells them apart may be missing. Equal values may be shown once. Results filed as inconclusive are left out. Activity calls are given as the source filed them. The call rests on the fitted dose curve; in most records, active means well fitted curve in the direction sought with a large enough effect; inconclusive means small, poorly fitted or top-dose-only effect, or another doubt; inactive means no such curve, though single readings can be large; an effect the other way counts as inactive or inconclusive.

Assay [1] can be described thus: qHTS of pediatric cancer cell lines to identify multiple opportunities for drug repurposing: Primary screen for SJ-GBM2 cells (AID 1347091). Further: potency means the concentration at half of the fitted maximal effect. Put shortly:
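Viability measured as metabolically active cells via CellTiter-Glo luminescence following 48 hours of compound exposure, 11-point dilutions in confirmatory testing. 500-1,000 cells/well plated 5 hours before dosing; controls were DMSO and 2.3 µM bortezomib.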
A general note: In qHTS, concentration-response curves come from the screen itself.

Assay [2] in a line: qHTS of pediatric cancer cell lines to identify multiple opportunities for drug repurposing: Primary screen for A673 cells (AID 1347092). Further: nearly all actives have a fitted effect of over 45% in size. Further: potency means the concentration at half of the fitted maximal effect. The essentials: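 Luminescence from CellTiter-Glo, taken after 15 min at room temperature, served as the proxy for metabolically active cells following 48 h treatment. Both potency and efficacy were taken from curves fitted to the titration data.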

Assay [3] in a line: qHTS of pediatric cancer cell lines to identify multiple opportunities for drug repurposing: Primary screen for SK-N-MC cells (AID 1347093). Further: potency means the concentration at half of the fitted maximal effect. The essentials: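 Metabolically active cells were quantified by ATP-dependent luminescence (CellTiter-Glo, 15 min at room temperature) following 48 h treatment. Cells had been plated at 500-1,000 per well and settled for 5 h beforehand.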

A short description of assay [4]: qHTS of pediatric cancer cell lines to identify multiple opportunities for drug repurposing: Primary screen for BT-37 cells (AID 1347094). Further: potency means the concentration at half of the fitted maximal effect. Put shortly: (§1)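 Luminescence from CellTiter-Glo served as readout of metabolically active cells after 48 h compound exposure. Titrations: MIPE 11-point, from 0.78 nM; NPC 8-point, from 0.59 nM (final). Concentration-response curves came straight from the primary screen.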

A short description of assay [5]: qHTS of pediatric cancer cell lines to identify multiple opportunities for drug repurposing: Primary screen for NB-EBc1 cells (AID 1347095). Further: potency means the concentration at half of the fitted maximal effect. Put shortly: as §1
Assay [6] is described as follows: qHTS of pediatric cancer cell lines to identify multiple opportunities for drug repurposing: Primary screen for Saos-2 cells (AID 1347097). Further: nearly all actives have a fitted effect of over 40% in size. Further: potency means the concentration at half of the fitted maximal effect. Put shortly:
as §1

The nature of assay [7]: qHTS of pediatric cancer cell lines to identify multiple opportunities for drug repurposing: Primary screen for SK-N-SH cells (AID 1347098). Further: nearly all actives have a fitted effect of over 65% in size. Further: potency means the concentration at half of the fitted maximal effect. Put shortly:
(§2)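 Cells (500-1,000/well) rested 5 h, then received compounds for 48 h; metabolically active cells were measured by CellTiter-Glo luminescence. Final concentrations spanned up to 46 µM (MIPE, 11-point) or 0.59 nM-46 µM (NPC, 8-point) in primary screens, 11-point in follow-ups.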

Assay [8] can be described thus: qHTS of pediatric cancer cell lines to identify multiple opportunities for drug repurposing: Primary screen for NB1643 cells (AID 1347099). Further: nearly all actives have a fitted effect of over 50% in size. Further: potency means the concentration at half of the fitted maximal effect. Put shortly:
as §1

The nature of assay [9]: qHTS of pediatric cancer cell lines to identify multiple opportunities for drug repurposing: Primary screen for LAN-5 cells (AID 1347100). Further: potency means the concentration at half of the fitted maximal effect. Put shortly:
(§3)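 Viability after 48 h compound treatment at 37C, 500-1,000 cells/well, read as ATP luminescence with CellTiter-Glo. Primary screens used 11-point (MIPE, 0.78 nM-46 µM) or 8-point (NPC, 0.59 nM-46 µM) final concentrations; follow-up screens used 11-point dilutions.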

The nature of assay [10]: qHTS of pediatric cancer cell lines to identify multiple opportunities for drug repurposing: Primary screen for Rh18 cells (AID 1347102). Further: nearly all actives have a fitted effect of over 65% in size. Further: potency means the concentration at half of the fitted maximal effect. The essentials: as §3
The nature of assay [11]: qHTS of pediatric cancer cell lines to identify multiple opportunities for drug repurposing: Primary screen for RD cells (AID 1347104). Further: nearly all actives have a fitted effect of over 55% in size. Further: potency means the concentration at half of the fitted maximal effect. Put shortly: as §1
The nature of assay [12]: qHTS of pediatric cancer cell lines to identify multiple opportunities for drug repurposing: Primary screen for MG 63 (6-TG R) cells (AID 1347105). Further: nearly all actives have a fitted effect of over 50% in size. Further: potency means the concentration at half of the fitted maximal effect. Put shortly:
as §1

The nature of assay [13]: qHTS of pediatric cancer cell lines to identify multiple opportunities for drug repurposing: Primary screen for Rh30 cells (AID 1347107). Further: nearly all actives have a fitted effect of over 75% in size. Further: potency means the concentration at half of the fitted maximal effect. The essentials:
as §3

The nature of assay [14]: qHTS of pediatric cancer cell lines to identify multiple opportunities for drug repurposing: Primary screen for Rh41 cells (AID 1347108). Further: nearly all actives have a fitted effect of over 70% in size. Further: potency means the concentration at half of the fitted maximal effect. Put shortly:
as §1

A short description of assay [15]: qHTS of pediatric cancer cell lines to identify multiple opportunities for drug repurposing: Confirmatory screen for NB1643 cells (AID 1347109). Further: nearly all actives have a fitted effect of over 45% in size. Further: potency means the concentration at half of the fitted maximal effect. Put shortly:
as §3

The nature of assay [16]: qHTS of pediatric cancer cell lines to identify multiple opportunities for drug repurposing: Primary screen for U-2 OS cells (AID 1347096). Further: nearly all actives have a fitted effect of over 50% in size. Put shortly: as §3
Assay [17] in a line: qHTS of pediatric cancer cell lines to identify multiple opportunities for drug repurposing: Primary screen for BT-12 cells (AID 1347101). Further: nearly all actives have a fitted effect of over 25% in size. Further: potency means the concentration at half of the fitted maximal effect. The essentials:
as §2

Assay [18] can be described thus: qHTS of pediatric cancer cell lines to identify multiple opportunities for drug repurposing: Primary screen for control Hh wild type fibroblast cells (AID 1347106). Further: nearly all actives have a fitted effect of over 55% in size. Further: potency means the concentration at half of the fitted maximal effect. Put shortly:
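Cells (500-1,000/well) in growth media were settled 5 h at 37 degrees C, then given compounds for 48 h. Viability was read as CellTiter-Glo luminescence. Primary runs used MIPE at 11 points (0.78 nM-46 µM) and NPC at 8 points (0.59 nM-46 µM); follow-ups used 11 points.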

A short description of assay [19]: qHTS of pediatric cancer cell lines to identify multiple opportunities for drug repurposing: Primary screen for OHS-50 cells (AID 1347103). Further: nearly all actives have a fitted effect of over 40% in size. Further: potency means the concentration at half of the fitted maximal effect. The essentials: as §2

`Oc1cccc(-c2nc(N3CCOCC3)c3oc4ncccc4c3n2)c1`: the Potency was 85.5 nM (active) in assay [1]; 2.15 µM (active) in assay [2]; 48.1 nM (active) in assay [3]; 444 nM (active) in assay [4]; 191 nM (active) in assay [5]; 340 nM (active) in [6]. Besides, the Potency in [7] was 879 nM (active); in assay [8], 215 nM (active); in assay [9] it was 960 nM (active); in [10], 303 nM (active); in assay [11] it was 241 nM (active); in [12], 85.5 nM (active). Moreover, the Potency was 13600 nM (active) in [13], 382 nM (active) in assay [14] and 2400 nM (active) in assay [15].
For the compound `Fc1ccc(Cl)cc1-c1nc(Nc2ccncc2)c2nccnc2n1`, the Potency result in [1], in assay [2], in assay [3], in assay [5], in assay [16] and in assay [7] was “inactive” each time. Further, the Potency result in [8], in assay [9], in assay [17], in [10], in [11] and in assay [12] was “inactive” throughout. Besides, the Potency entry in [18], in [13] and in assay [14] was “inactive” throughout.
`CC(=O)Oc1ccccc1C(=O)O`: the Potency entry in [1], in assay [2], in assay [3], in [4], in [5] and in assay [16] was “inactive” each time. Further, the Potency entry in assay [6], in assay [7], in [8], in assay [9], in assay [17] and in [10] was “inactive” each time. The Potency entry in [19], in assay [11] and in assay [12] was “inactive” throughout.
Consider `COc1cc2c(cc1OC)CN(CCc1ccc(NC(=O)c3cccc4c(=O)c5cccc(OC)c5[nH]c34)cc1)CC2`, for which the Potency entry in assay [1], in assay [4], in assay [5], in assay [16], in assay [6] and in assay [9] was “inactive” each time. For the same compound, the Potency result in assay [17], in [10], in assay [19], in assay [12] and in assay [18] was “inactive” in each case. In addition, the Potency in assay [2] is 4.69 µM (active); in assay [3], 10500 nM (active); in assay [7] it was 12100 nM (active); in assay [8], 7430 nM (active).
Take `CCN(CC)CCCC(C)Nc1nc(C)cc(Nc2ccc3nc(C)cc(N)c3c2)n1` (centres undefined): the Potency entry in [1], in assay [3], in [4], in assay [5], in assay [16] and in assay [7] was “inactive” in each case. Further, the Potency entry in assay [8], in [9], in assay [17], in assay [10], in assay [11] and in [12] was “inactive” throughout. The Potency result in assay [13] and in assay [14] was “inactive” throughout.
Take `COc1cccc2cc(-c3nc(C4CCC(C(=O)O)CC4)n4ncnc(N)c34)[nH]c12` (centres undefined): the Potency in assay [1] is 935 nM (active); in [3], 23.5 nM (active); in assay [5], 1660 nM (active); in [17] it was 344 nM (active); in assay [19], 109 nM (active). Besides, the Potency entry in [8], in [9], in [13] and in assay [15] was “inactive” each time.
Consider `Cc1csc(NC(=O)c2sc3nc4c(c(C(F)(F)F)c3c2N)CCC4)n1`, for which the Potency entry in assay [1], in assay [5], in assay [16], in assay [6], in [9] and in assay [17] was “inactive” throughout. Further, the Potency result in [10] and in assay [12] was “inactive” in each case. The Potency in assay [2] was 1.18 µM (active); in assay [4], 8630 nM (active); in assay [18] it was 2640 nM (active).
As to `NC(=O)c1ccc(-c2nc(-c3ccc4c(c3)OCCO4)c(-c3ccccn3)[nH]2)cc1`, the Potency entry in [1], in [3], in assay [16], in [6], in [8] and in assay [9] was “inactive” throughout. Besides, the Potency result in assay [17], in assay [10], in [11], in assay [12], in assay [18] and in assay [13] was “inactive” in each case.
As for `Cc1ccc(N(CC2=NCCN2)c2cccc(O)c2)cc1`, the Potency entry in [1], in assay [4], in [5], in assay [16], in assay [8] and in assay [9] was “inactive” throughout. In addition, the Potency result in assay [10], in assay [11], in assay [12], in assay [18], in assay [13] and in assay [14] was “inactive” throughout. Also, the Potency in [2] was 18.7 µM (active) and 16.8 µM (active); in [19], 27.3 µM (active) and 30.9 µM (active).
As to `CCCc1nc2c(C)cc(-c3nc4ccccc4n3C)cc2n1Cc1ccc(-c2ccccc2C(=O)O)cc1`, the Potency result in assay [1], in assay [2], in assay [4], in assay [5], in [16] and in assay [6] was “inactive” in each case. Further, the Potency result in [7], in assay [8], in assay [9], in assay [17], in assay [10] and in assay [19] was “inactive” throughout. The Potency result in assay [11], in assay [12], in assay [18], in assay [13] and in assay [14] was “inactive” in each case.
For `CN[C@@H](C)C(=O)N[C@H]1CCCC[C@H]2CC[C@@H](C(=O)N[C@@H](c3ccccc3)c3cn(CCCCc4ccc(CCCCn5cc([C@@H](NC(=O)[C@@H]6CC[C@@H]7CCCC[C@H](NC(=O)[C@H](C)NC)C(=O)N76)c6ccccc6)nn5)cc4)nn3)N2C1=O`, the Potency entry in assay [1], in [16], in [8], in assay [12] and in assay [18] was “inactive” throughout. Besides, the values for the Potency in [3], in [17] and in assay [10] were 6620 nM (active), 27300 nM (active) and 14800 nM (active), respectively.
With `CS(=O)(=O)c1ccc(C(=O)Nc2ccc(Cl)c(-c3ccccn3)c2)c(Cl)c1`, the Potency entry in assay [1], in assay [4], in assay [5], in assay [16], in assay [7] and in assay [9] was “inactive” throughout. The Potency entry in assay [10], in [11], in [18] and in assay [13] was “inactive” in each case. For the same compound, the Potency in [3] is 2640 nM (active).
For the compound `CCOC(=O)N1CCC(=C2c3ccc(Cl)cc3CCc3cccnc32)CC1`, the Potency in [1] is 23500 nM (active); in assay [2], 23.5 µM (active) and 26.6 µM (active); in [5], 20900 nM (active); in [7], 30700 nM (active); in [19] it was 24.3 µM (active) and 21.9 µM (active); in assay [11], 29900 nM (active). Besides, the Potency in assay [12] was 13300 nM (active); in [14], 23.5 µM (active) and 23.7 µM (active). Besides, the Potency result in assay [16] and in assay [18] was “inactive” throughout.
With `Clc1ccc(Nc2nnc(Cc3ccncc3)c3ccccc23)cc1`, the Potency result in [1], in assay [5], in assay [16], in assay [6], in assay [8] and in assay [9] was “inactive” each time. Moreover, the Potency result in assay [11], in [13] and in assay [14] was “inactive” throughout. Besides, the Potency is 2350 nM (active) in [3], 21700 nM (active) in [7] and 19500 nM (active) in assay [19].
For `C1COC(NC(C2CC2)C2CC2)=N1`, the Potency result in assay [1], in assay [2], in assay [4], in assay [5], in assay [16] and in [6] was “inactive” each time. Besides, the Potency entry in assay [7], in assay [8], in assay [9], in assay [17], in assay [10] and in assay [19] was “inactive” throughout. For the same compound, the Potency entry in assay [11], in assay [12], in assay [13] and in assay [14] was “inactive” in each case.
